Screening data (PubChem)
Compounds with a hit are over-represented: about 2.9% of the library has one in this group of screens.
A549 viability – Nrf2 qHTS screen for inhibitors: counterscreen for cytotoxicity | AID 504648, 2011 | A549 ARE-Fluc cells, CellTiter-Fluor viability, 18-24 h | 0.16% of 390,000 active | Potency, µM (doses to about 46 µM), without a hit: at the highest dose activity change, negative = cytotoxicity, usual class: inhibitors; note: % is set by controls: 0 for no effect and ±100 for the full control effect
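A549 ARE-Fluc cells in 5% FBS OPTI-MEM, 5000 cells/well, rested 2 h then exposed to compounds in concentration-response for 18-24 h at 37 °C. Viability by CellTiter-Fluor fluorescence (Ex 405/Em 525) after 30 min; luciferase luminescence (BugLite, 15 min, RT) read afterwards.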
ATXN2 expr inh – Primary qHTS for Inhibitors of ATXN expression; HEK-293 ATXN2-luciferase reporter, luminescence, 24 h; Potency, µM (top dose mostly 57 µM), for inactives: at the top dose activity change, negative = inhibition, actives largely listed as inhibitors; 0.72% of 360,000 active; note: % is set by controls: 0 for no effect and ±100 for the full control effect; nearly all actives have a fitted effect of over 55% in size
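ATXN2-luciferase reporter cells (luciferase flanked by upstream and downstream ATXN2 gene portions) were treated 24 h at 37 °C with compounds at up to 57 uM. SteadyGlo luminescence gave expression; GF-AFC fluorescence gave viability.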
S2 tox – Viability Counterscreen for Primary qHTS for Inhibitors of ATXN expression; S2 cells (HEK-293 line with an ATXN2-luciferase reporter) viability, CellTiter-Fluor protease fluorescence, 24 h; Potency, µM (top dose mostly 56.7 µM), usual class: cytotoxic; 0.49% of 400,000 active; AID 651635, 2014; note: nearly all actives have a fitted effect of over 40% in size
Nrf2 inh – Nrf2 qHTS screen for inhibitors. A549 ARE-Fluc reporter, luciferase luminescence, 18-24 h. Potency, µM (highest dose often 46 µM), for the others: at the top dose activity change, negative = inhibition, most hits filed as inhibitors. 2.1% of 360,000 active; note: % is set by controls: 0 for no effect and ±100 for the full control effect; nearly all actives have a fitted effect of over 60% in size
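Two sequential reads on A549 ARE_Fluc cells exposed to compound for 18-24 h: a CellTiter-Fluor fluorescence read for viability, then a luciferase luminescence read for Nrf2/ARE activity.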
Nrf2 activator – qHTS of Nrf2 Activators | AREc32 ARE-luciferase reporter (MCF7-derived line), luminescence, 24 h | Potency, µM (highest dose often 46.1 µM), without a hit: top-dose activation, most hits filed as activators | 0.31% of 410,000 active | AID 624171, 2012; note: % of control where 0% means no effect; nearly all actives have a fitted effect of over 65% in size
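AREc32 cells carrying an ARE-driven firefly luciferase, 1000 cells/well in OPTI-MEM with 5% FBS, dosed after overnight attachment and incubated 24 hr at 37 deg C. Steady-Glo luminescence read after 30 min at RT.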
* hit, by the source's call; i = inactive; ? = inconclusive; . = no result given; ! = repeats disagree. Calls come from the whole dose curve; as a rule, active = well fitted curve in the direction sought with a large enough effect; inconclusive = small, poorly fitted or top-dose-only effect, or another doubt; inactive = no such curve, though single readings can be large; an effect the other way counts as inactive or inconclusive. Potency is the fitted concentration of half-maximal effect.

SMILES	A549 viability	ATXN2 expr inh	S2 tox	Nrf2 inh	Nrf2 activator
COc1ccc(CCNC(=O)c2ccc(N(C)S(=O)(=O)c3ccc(C)cc3)cc2)cc1OC	-2%	-29%	i	?	2%
Cc1ccc(C(C#N)=Cc2ccc3c(c2)OCO3)cc1	.	.	i	.	0%
CC(=O)c1cccc(NC(=O)c2sc(-n3nc(C)c(Cc4ccc5c(c4)OCO5)c3C)nc2C)c1	?	.	.	9.2µM*	0%
Cc1cc(Nc2cccc(Cl)c2)nc2ccc(NC(=O)Cc3cccc(C(F)(F)F)c3)cc12	?	?	i	?	-2%
COc1ccc(-c2sc3ccc(N4CCOCC4)cc3c2C#CC2(O)CCCCC2)cc1	-6%	7%	?	-26%	6%
C=CCc1cccc(/C=N/NC(=O)CNc2ccccc2)c1O	?	18µM*	?	?	-1%
c1ccc(-c2cn(-c3ccccc3)c3[n+]2CCS3)cc1	-12%	-35%	i	?	-1%
COc1ccc(Cl)cc1S(=O)(=O)n1ccnc1	-8%	-13%	i	-9%	0%
CC1(C)CC(=O)C(C(c2ccccc2F)C2C(=O)CC(C)(C)CC2=O)C(=O)C1	-9%	-8%	?	4%	0%
CN1c2ccccc2C(C)(C)C12C=Cc1cc(O)ccc1O2 (stereo not drawn)	?	-20%	?	21µM*	12%
C/C(=N\NC(=O)C(C)n1nc(C)c([N+](=O)[O-])c1C)c1ccccc1O (stereo not drawn)	-3%	16µM*	i	?	-1%
COC(=O)C1=C(C)N(Cc2ccccc2)C(=NCc2cccc(C(F)(F)F)c2)N[C@H]1c1cccc(C(F)(F)F)c1	-78%	28µM*	18µM*	?	8%
C=C1c2cc(C)c(C)cc2NC(=O)N1c1ccccc1	-12%	1%	i	4%	2%
CN(CC(=O)Nc1cccc(S(=O)(=O)N2CCOCC2)c1)CC(=O)Nc1ccc(Cl)c(C(F)(F)F)c1	?	?	?	21µM*	3%
CCCCCCSc1cc(-c2nc3ccc(Cl)cn3c2NCCCC)ccc1OC	0%	6%	i	2%	1%
O=C(/C=C/c1cccc(F)c1)Nc1nccs1	1%	42%	i	?	10µM*
Cc1cccc(N2CCN(C(=O)C3CCCN(S(=O)(=O)c4ccc(Br)s4)C3)CC2)c1C (stereo not drawn)	-6%	.	.	10µM*	-1%
O=C1CCCN1c1cc(Cl)cc(Cl)c1	?	-28%	i	9%	0%
NS(=O)(=O)c1ccc(CCNc2ccn3nc(-c4ccc(OCCN5CCOCC5)cc4)cc3n2)cc1	.	3%	?	.	1%
COc1ccccc1CCNS(=O)(=O)c1ccc(N2CCCCS2(=O)=O)cc1	0%	-10%	i	.	0%
CCOC(=O)/C=C/C(=O)Nc1ccc(S(=O)(=O)N(C)c2ccccc2)cc1	-4%	?	i	-1%	?
O=C(Nc1ccc(C(=O)N2CCOCC2)cc1)Nc1cccc(Cl)c1	-4%	-7%	i	20%	5%
Cc1ccc(N2CCN(C(=O)CCc3c(C)nc4ncnn4c3C)CC2)c(C)c1	1%	-26%	i	18µM*	0%
Cn1c(CN2CCCCC2)nc2cc(NC(=O)c3ccc(F)cc3)ccc21	-21%	4%	i	12µM*	3%
O=C(CCl)N(c1ccccc1)c1c[nH]c2ccccc12	-2%	?	25µM*	-13%	?
SMILES	A549 viability	ATXN2 expr inh	S2 tox	Nrf2 inh	Nrf2 activator
O=C(CNS(=O)(=O)c1ccc([N+](=O)[O-])cc1)N/N=C/c1ccc(O)cc1O	1%	24µM*	i	-15%	-2%
CN(Cc1ccc(Cl)cc1Cl)C(=O)c1cccc(S(=O)(=O)N2CCN(c3ccccc3)CC2)c1	-16%	-22%	i	?	1%
CN(Cc1ccccc1)c1ccc(C(CC(N)=O)NC(=O)c2ccccc2)cc1[N+](=O)[O-] (stereo not drawn)	?	?	?	10µM*	0%
O=C(Cn1c2ccccc2c(=O)c2ccccc21)N/N=C/c1ccc(N2CCCC2)c([N+](=O)[O-])c1	-12%	32µM*	.	3%	0%
Cc1[nH]c(C)c2c(=O)n(Cc3ccccc3Cl)ncc12	0%	-2%	i	-2%	0%
CCC(/C=C1\Sc2ccc(OC)cc2N1CCO)=C\c1sc2ccc(OC)cc2[n+]1CCO	21µM*	?	.	?	?
CCSc1ncc(Cl)c(C(=O)Nc2ccc(S(=O)(=O)N(C)c3ccccc3)cc2)n1	1%	-4%	i	?	5%
Cc1ccc(-c2csc(NC(=O)c3ccccc3F)c2C(=O)O)cc1	-14%	.	i	?	0%
Cc1ccc(C(=O)Oc2coc(CSc3nnc(NC(=O)C4CC4)s3)cc2=O)cc1	-4%	6%	i	21µM*	-2%
COc1ccccc1CNC(=O)[C@H](C)N1C(=O)N2CCc3c([nH]c4ccccc34)[C@@]2(C)C1=O	?	-25%	i	23µM*	6%
COc1ccc2c(c1)-c1nc(-n3ncc(C(=O)NC[C@@H]4CCCN5CCCC[C@H]45)c3C)ncc1CC2	.	.	25µM*	.	.
CN(Cc1nccn1C)C(=O)c1cc(COc2cccc(C(F)(F)F)c2)on1	?	29%	i	-6%	4%
Cc1ccsc1C(=O)N1CCCC(CCC(=O)NCc2ccccc2F)C1 (stereo not drawn)	0%	-9%	i	7%	-1%
Cc1cccc(OCc2n(CC(=O)OC3CC(C)CCC3C(C)C)c3ccccc3[n+]2C)c1 (stereo not drawn)	-13%	?	.	-12%	-2%
CCC(C)NC(=O)c1cn(CC)c2ccc(S(=O)(=O)N3CCc4ccccc4C3)cc2c1=O (stereo not drawn)	-9%	?	?	23µM*	0%
CC(C)(Oc1ccc(Cl)cc1)C(=O)N1CCN(C(=O)c2ccco2)CC1	3%	-13%	i	23%	0%
COCCN(C(=O)COC(=O)/C=C/c1nc2ccccc2s1)c1c(N)n(Cc2ccccc2)c(=O)[nH]c1=O	4%	12%	i	?	?
CC1Cc2cc(S(=O)(=O)NCc3ccccc3Cl)ccc2N1C(=O)C1CCC1 (stereo not drawn)	-14%	-24%	i	26µM*	0%
CN(C)S(=O)(=O)Oc1ccc(C(=O)Nc2cccc(C(F)(F)F)c2)cc1	?	?	?	23µM*	0%
C=CCOc1ccccc1CN(C(=O)CCl)c1ccc2c(c1)OCO2	2%	?	.	4%	22µM*
Cc1ccc(/C=C/C2=NN(Cc3ccc(Cl)c(Cl)c3)C(=O)CC2)cc1	-1%	-9%	i	.	0%
COc1ccc2cc3c(N)nn(C(=O)c4ccc(F)cc4)c3nc2c1	-26%	.	i	5.8µM*	0%
